Test results published in PubChem BioAssay (Tox21).
Values without a mark were called inactive. Results filed as inconclusive are left out. Entries that show only a call come without a potency. Active and inactive are the calls of the source. The call rests on the fitted dose curve; in most records, active means well fitted curve in the direction sought with a large enough effect in the repeat runs; inconclusive means weak or mixed curves; inactive means no such curve, though single readings can be large; an effect the other way counts as inactive or inconclusive.

Key:
[1] = A CellTox Green Cytotoxicity Assay to monitor cytotoxicity in HEK293 cells - 40 hour (AID 1224871); further: nearly all actives have a fitted effect of over 45% in size
Outline: (§1)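 Cells (HEK293, 600/well) and dye reagent are dispensed together. After 5 h at 37 C, 23 nL compound is pinned in. Plates stay at 37 C for 40 h with fluorescence read at 0h, 8h, 16h, 24h, 32h and 40h.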

[2] = qHTS RealTime-Glo MT Cell Viability Assay in HEK293 cells - 16 hour (AID 1224872); further: nearly all actives have a fitted effect of over 50% in size; further: potency means the concentration at half of the fitted maximal effect
Outline: (§2)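 HEK293 cells seeded with NanoLuc/prosubstrate reagent, rested 5 h at 37 C, then dosed and kept at 37 C up to 40 h. Nonlytic real-time luminescence from viable cells read at 0, 8, 16, 24, 32 and 40 h.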

[3] = qHTS RealTime-Glo MT Cell Viability Assay in HepG2 cells - 8 hour (AID 1224873); further: nearly all actives have a fitted effect of over 55% in size
Outline: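 HepG2 cells mixed with RealTime-Glo MT reagents (NanoLuc plus cell-permeant prosubstrate) were seeded at 600 cells/well, incubated 5 h at 37 C/5% CO2, then pinned with compounds in DMSO; nonlytic luminescence tracked viability during 40 h treatment.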

[4] = qHTS RealTime-Glo MT Cell Viability Assay in HEK293 cells - 40 hour (AID 1224874); conditions: RealTime-Glo luminescence; max response: hits give low values; further: nearly all actives have a fitted effect of over 50% in size
Outline: (§3)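 Real-time viability in HEK293: signal arises when living cells convert a prosubstrate for NanoLuc in the medium, so luminescence tracks viable cell number. Compound (23 nL, DMSO) added 5 h post-seeding; kinetic reads at 0–40 h, 37 C.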

[5] = A CellTox Green Cytotoxicity Assay to monitor cytotoxicity in HEK293 cells - 24 hour (AID 1224875); further: series mostly up to about 77 µM; nearly all actives have a fitted effect of over 45% in size
Outline: as §1

[6] = A CellTox Green Cytotoxicity Assay to monitor cytotoxicity in HepG2 cells - 16 hour (AID 1224876); further: nearly all actives have a fitted effect of over 45% in size
Outline: (§4)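 Cells and non-lytic dye reagent are dispensed together (600 HepG2 cells/well) and incubated 5 h before DMSO compound transfer. Kinetic fluorescence is then recorded in the same wells during 40 h at 37 C.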

[7] = A CellTox Green Cytotoxicity Assay to monitor cytotoxicity in HepG2 cells - 24 hour (AID 1224878); further: nearly all actives have a fitted effect of over 45% in size
Outline: as §4

[8] = A CellTox Green Cytotoxicity Assay to monitor cytotoxicity in HepG2 cells - 40 hour (AID 1224879); further: nearly all actives have a fitted effect of over 40% in size
Outline: as §4

[9] = A CellTox Green Cytotoxicity Assay to monitor cytotoxicity in HEK293 cells - 32 hour (AID 1224881); further: nearly all actives have a fitted effect of over 40% in size
Outline: as §1

[10] = A CellTox Green Cytotoxicity Assay to monitor cytotoxicity in HepG2 cells - 0 hour (AID 1224882); further: nearly all actives have a fitted effect of over 35% in size
Outline: as §4

[11] = A CellTox Green Cytotoxicity Assay to monitor cytotoxicity in HepG2 cells - 32 hour (AID 1224883); further: nearly all actives have a fitted effect of over 50% in size
Outline: as §4

[12] = A CellTox Green Cytotoxicity Assay to monitor cytotoxicity in HEK293 cells - 8 hour (AID 1224884); further: nearly all actives have a fitted effect of over 35% in size
Outline: as §1

[13] = qHTS RealTime-Glo MT Cell Viability Assay in HepG2 cells - 16 hour (AID 1224885); further: nearly all actives have a fitted effect of over 50% in size
Outline: (§5)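 HepG2 cells (600/well) were dispensed with RealTime-Glo reagents, incubated 5 h at 37 °C, then treated with compounds in DMSO for up to 40 h. Nonlytic NanoLuc luminescence reflecting viable cells was read at each stated time point.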

[14] = qHTS RealTime-Glo MT Cell Viability Assay in HEK293 cells - 24 hour (AID 1224886); further: nearly all actives have a fitted effect of over 50% in size; further: potency means the concentration at half of the fitted maximal effect
Outline: as §2

[15] = qHTS RealTime-Glo MT Cell Viability Assay in HEK293 cells - 8 hour (AID 1224887); further: nearly all actives have a fitted effect of over 50% in size; further: potency means the concentration at half of the fitted maximal effect
Outline: as §3

[16] = A CellTox Green Cytotoxicity Assay to monitor cytotoxicity in HEK293 cells - 16 hour (AID 1224888); further: nearly all actives have a fitted effect of over 35% in size
Outline: as §1

[17] = qHTS RealTime-Glo MT Cell Viability Assay in HepG2 cells - 0 hour (AID 1224889); further: nearly all actives have a fitted effect of over 50% in size
Outline: as §5

[18] = A CellTox Green Cytotoxicity Assay to monitor cytotoxicity in HepG2 cells - 8 hour (AID 1224890); further: nearly all actives have a fitted effect of over 45% in size
Outline: as §4

[19] = qHTS RealTime-Glo MT Cell Viability Assay in HepG2 cells - 32 hour (AID 1224877); further: nearly all actives have a fitted effect of over 55% in size
Outline: as §5

[20] = qHTS RealTime-Glo MT Cell Viability Assay in HEK293 cells - 0 hour (AID 1224880)
Outline: as §3

Row | Structure (SMILES) | Potency [1] | Potency [2] | Potency [3] | max response [4] | Potency [5] | Potency [6] | Potency [7] | Potency [8] | Potency [9] | Potency [10] | Potency [11] | Potency [12] | Potency [13] | Potency [14] | Potency [15] | Potency [16] | Potency [17] | Potency [18] | Potency [19] | Potency [20]
1 | FC1(F)C(F)(F)C(F)(F)C2(F)C(F)(F)C(F)(F)C(F)(F)C(F)(F)C2(F)C1(F)F (stereo not given) | inactive | inactive | inactive | 1.37% | inactive | inactive | inactive | inactive | inactive | inactive | inactive | inactive | inactive | inactive | inactive | inactive | inactive | inactive | – | –
2 | O=S(O)CO | inactive | inactive | inactive | – | inactive | inactive | inactive | inactive | inactive | inactive | inactive | inactive | – | inactive | inactive | inactive | inactive | inactive | inactive | inactive
3 | CN(C)CCCNCCCN(C)C | inactive | inactive | inactive | – | inactive | inactive | inactive | inactive | inactive | inactive | inactive | inactive | – | inactive | inactive | inactive | inactive | inactive | inactive | inactive
4 | NS(=O)(=O)c1ccc(C(=O)O)cc1 | inactive | inactive | inactive | – | inactive | inactive | inactive | inactive | inactive | inactive | inactive | inactive | inactive | inactive | inactive | inactive | inactive | – | inactive | inactive
5 | C[C@H](NC(CCc1ccccc1)C(=O)O)C(=O)N1CCC[C@H]1C(=O)O (stereo not given in full) | inactive | inactive | inactive | – | inactive | inactive | inactive | inactive | inactive | inactive | inactive | inactive | – | inactive | inactive | inactive | inactive | inactive | inactive | –
6 | O=C1CCCC(=O)C1 | inactive | inactive | inactive | – | inactive | inactive | inactive | inactive | inactive | inactive | inactive | inactive | inactive | inactive | inactive | inactive | inactive | inactive | inactive | –
7 | O=[N+]([O-])c1ccc(F)cc1F | inactive | inactive | inactive | – | inactive | inactive | inactive | inactive | inactive | inactive | inactive | inactive | – | inactive | inactive | inactive | inactive | inactive | inactive | inactive
8 | OC1CCCCC1c1ccccc1 (stereo not given) | inactive | inactive | inactive | – | inactive | inactive | inactive | inactive | – | inactive | inactive | inactive | inactive | inactive | inactive | inactive | inactive | – | inactive | –
9 | COCCCOCCCOC | inactive | inactive | inactive | – | inactive | inactive | – | – | inactive | inactive | – | inactive | inactive | inactive | inactive | inactive | inactive | inactive | inactive | –
10 | CC(=O)c1ccccc1O | inactive | inactive | inactive | – | inactive | inactive | inactive | inactive | inactive | inactive | inactive | inactive | – | inactive | inactive | inactive | inactive | inactive | – | inactive
11 | CN1CCCC1 | inactive | inactive | inactive | – | inactive | inactive | inactive | inactive | inactive | inactive | inactive | – | inactive | inactive | – | inactive | inactive | – | – | –
12 | O=C1NC(=O)[C@@]2(CCOc3ccc(F)cc32)N1 | inactive | inactive | inactive | – | inactive | inactive | inactive | inactive | – | inactive | inactive | inactive | inactive | inactive | inactive | inactive | inactive | – | inactive | inactive
13 | CCOC(=O)c1c(C)n(C)c2ccc(O)cc12 | inactive | inactive | inactive | – | inactive | inactive | inactive | inactive | – | inactive | inactive | inactive | inactive | inactive | inactive | inactive | inactive | inactive | inactive | –
14 | OC(CCN1CCCCC1)(c1ccccc1)C1CC2C=CC1C2 (stereo not given) | – | inactive | inactive | -10.3% | inactive | inactive | inactive | inactive | inactive | inactive | inactive | inactive | inactive | inactive | inactive | inactive | inactive | inactive | inactive | inactive
15 | O=C(CCCN1CCC(O)(c2cccc(C(F)(F)F)c2)CC1)c1ccc(F)cc1 | inactive | 19 µM (active) | inactive | – | inactive | inactive | – | – | inactive | inactive | – | inactive | inactive | 16.9 µM (active) | 15.1 µM (active) | inactive | inactive | – | inactive | inactive
